PubChem BioAssay AID540256 (National Center for Advancing Translational Sciences (NCATS), 2011)
Hit rate of the full screen: of about 300,000 compounds, about 3,700 (1.2%) were called active. Not shown: some 20% with an inconclusive outcome. What follows is part of a selection rich in actives, with near analogues and random picks from the rest. A number with no mark means an inactive call. Calls come from the whole dose curve; tested in HEK293 cells.

assay: qHTS for Inhibitors of binding or entry into cells for Lassa Virus; conditions: Lassa virus pseudotype entry inhibition, cell reporter; series mostly up to 37.9 µM; activity change, negative = inhibition: at the top concentration; note: nearly all actives have a fitted effect of over 50% in size
% is set by controls: 0 for no effect and ±100 for the full control effect; potency is the fitted concentration of half-maximal effect.

Compound | activity change, negative = inhibition | Potency
S=C(NCc1ccc(Cl)cc1)NC1CCCCC1 | -10.7% | –
CCN(c1ccccc1)S(=O)(=O)c1cccc(C(=O)O)c1 | 5.63% | –
COc1ccc(N2CCN(S(=O)(=O)c3cc4c5c(c3)C(C)C(=O)N5CCC4)CC2)cc1 (configuration not stated) | -23.8% | –
COC(=O)c1cc(C(=O)NC(C)C2CC3CCC2C3)cc([N+](=O)[O-])c1 (configuration not stated) | 1.88% | –
Cn1cc(C2OC(=O)c3ccccc32)c2ccccc21 (configuration not stated) | -3.46% [at 46.1 µM] | –
CCOc1cc(N2CCOCC2)c(OCC)cc1NC(=O)c1cc(C)nc2ccccc12 | 13.1% | –
Cc1[nH]nc(-c2ccc(OCc3cnn(-c4ccccc4)c3)cc2O)c1Oc1ccc(Cl)cc1 | -26.1% | –
Cc1cc(C)c(C)c(S(=O)(=O)Nc2cccnc2)c1C | -11.1% | –
CCOC(=O)C1CCN(C(=O)COc2cccc3ccccc23)CC1 | 17.3% [at 46.1 µM] | –
COc1ccc(OC)c(NC(=O)c2sc3nc(C)cc(C)c3c2N)c1 | 4.31% [at 46.1 µM] | –
O=[N+]([O-])c1cc(Br)c(O)c(/C=N/Nc2nc3ccccc3s2)c1 | 12.3% [at 46.1 µM] | –
COc1ccccc1CNS(=O)(=O)c1cc(C(=O)NCc2ccccn2)c(Cl)cc1Cl | -16.2% | –
C=CCn1c(=N)n(CC(O)COc2ccc(OC)cc2)c2ccccc21 (configuration not stated) | -1.13% | –
Cc1cc2c(cc3c(SCc4nc(-c5ccccc5)oc4C)nnc(C)n32)o1 | 28.3% [at 46.1 µM] | –
CCN(CC(=O)Nc1ccc(OC)cc1)C(=O)c1ccc(Cl)c(S(=O)(=O)N2CCCC2)c1 | -5.74% | –
O=C(CCCn1c(=O)c2cccn2c2cccnc21)NCc1ccc(F)cc1 | 16.8% [at 46.1 µM] | –
COc1ccc(CS(=O)/C(Cl)=C(/Cl)C(=O)Nc2ccc(OC)nc2)cc1 (configuration not stated) | – | 3.98 µM (active)
Cc1ccc(Oc2ccc(N)cc2)cc1 | 21.7% | –
c1ccc(C(=NNc2nc3ccccc3s2)c2ccccn2)cc1 | – | 12.6 µM (active)
O=C(COc1cccnc1[N+](=O)[O-])Nc1ccc(Cl)cc1F | -13.2% [at 46.1 µM] | –
CCCC1CCC(=NNC(=S)NCCc2ccccc2)CC1 (configuration not stated) | – | 10 µM (active)
COCCNc1cc(-c2ccccc2)nc2cc(-c3cccc(F)c3)nn12 | -7.91% [at 46.1 µM] | –
CCCCOc1ccc(C(=O)NCc2ccncc2)cc1 | 3.13% | –
Cc1[nH]n(C)c(=O)c1N=Nc1ccc(S(C)(=O)=O)cc1 | 2.14% | –
NC1=NOC(=O)C1C1CCCCC1 (configuration not stated) | -19.2% [at 46.1 µM] | –
CC1C(=O)N(Cc2cn(Cc3ccco3)nn2)CCS(=O)(=O)N1Cc1ccc(-c2cccc(CO)c2)cc1 (configuration not stated) | 11.4% [at 46.1 µM] | –

Compound | activity change, negative = inhibition | Potency
CSCCC(NS(=O)(=O)c1ccccc1F)C(=O)N1CC=C(c2ccccc2)CC1 (configuration not stated) | 4.87% | –
CCn1c(SCC(=O)Nc2ccc(Br)cc2)nc2sc3c(c2c1=O)CCN(C)C3 | 13.2% [at 46.1 µM] | –
COc1ccc(CC(=O)NC(C)c2ccc(Cl)c(Cl)c2)cc1S(=O)(=O)N1CCOCC1 (configuration not stated) | -29.7% | –
O=C(Oc1cccc(N2C(=O)C3C4c5ccccc5C(c5ccccc54)C3C2=O)c1)c1ccco1 (configuration not stated) | – | 8.91 µM (active)
Cc1cccc(N2CCN(C(=O)Cn3ncc4c5ccccc5n(C)c4c3=O)CC2C)c1 (configuration not stated) | 8.45% [at 46.1 µM] | –
CN(C)CCCNC(=S)NCc1ccc(Cl)cc1 | 4.48% | –
CN(C)CCCN(C(=O)c1ccc(S(=O)(=O)N2CCCCCC2)cc1)c1nc2cc3c(cc2s1)OCCO3 | – | 14.1 µM (active)
O=C(CSC(=S)N1CCOCC1)c1ccccc1 | – | 14.6 µM (active)
C/C(=N\NC(=O)Cc1ccc(Cl)cc1)c1ccccn1 | – | 8.2 µM (active)
CN(C)c1nc(NN)nc(Nc2ccc(F)cc2)n1 | -28% | –
O=C(Nc1c(Br)cc2c(c1Br)Cc1ccccc1-2)C(F)(F)F | -2.97% [at 46.1 µM] | –
Cc1ccc(NC(=O)CSc2nn3c(=O)c(C)nnc3s2)cc1Cl | 13.1% | –
COc1ccc(C2=Nc3cc(C)ccc3OC2)cc1 | – | 10 µM (active)
O=C(Cn1c(-c2cccs2)cc2ccccc21)NCCc1ccc(Cl)cc1 | 8.67% [at 46.1 µM] | –
COc1ccc(-c2cc(C(=O)n3cnc4ccccc43)c3ccccc3n2)cc1 | -15.2% | –
Cc1ccc(-c2csc(NC(=O)c3cccs3)n2)cc1 | 0.307% | –
Cc1c(CCO)c(=O)n(-c2ccccc2)n1S(=O)(=O)c1ccc(F)cc1 | 0% | –
Cc1cc(C)c2nc(-c3ccco3)cc(C(=O)O)c2c1 | -3.99% [at 46.1 µM] | –
COc1ccc(NS(=O)(=O)c2ccc(C)c(C(=O)NCC(c3cccs3)N3CCOCC3)c2)cc1 (configuration not stated) | 6.31% | –
O=[N+]([O-])c1ccc(C=NN=Cc2ccc([N+](=O)[O-])cc2)cc1 | 11.1% [at 46.1 µM] | –
CCOC(=O)CSc1nc2sc3c(c2c(=O)[nH]1)CC(C)(C)OC3 | 20% | –
O=C(CC1Sc2ccccc2NC1=O)NNc1ccc(Cl)c(Cl)c1 (configuration not stated) | -1.65% [at 46.1 µM] | –
CC(=O)OCC(=O)C1(O)CCC2C3CC(C)C4=CC(=O)CCC4(C)C3C(O)CC21C (configuration not stated) | -11.5% [at 46.1 µM] | –
Cc1cc(C)cc(NC(=O)COc2coc(CN3CCN(c4ccccc4)CC3)cc2=O)c1 | -7.74% | –
Cc1ccc(S(=O)(=O)N/N=C(\c2ccccc2)C2CC2)cc1 | 16.6% [at 46.1 µM] | –
COC(=O)Cc1c(-c2[nH]c3ccccc3c2CC(=O)OC)[nH]c2ccccc12 | 17.1% | –

Compound | activity change, negative = inhibition | Potency
Cc1cc(C)c2nc(N3CCCC3)c(C#N)cc2c1 | 11.1% | –
CCC(=O)Nc1ccc2nc(SCC(=O)N3CCc4ccccc43)sc2c1 | 8.37% [at 46.1 µM] | –
COCCn1cnnc1SCC(=O)Nc1cccc(S(=O)(=O)N2CCCCC2)c1 | -1.46% | –
O=C(Nc1ccn(Cc2ccccc2F)n1)c1ccc(COc2ccc(Cl)cc2Cl)o1 | – | 10 µM (active)
O=C(NCCc1ccccc1)c1c[nH]c2ccc(F)cc2c1=O | 2.46% [at 46.1 µM] | –
Cc1nc(/N=C(\N)NC(=O)NC2CCCCC2)nc2ccccc12 | – | 22.4 µM (active)
COc1ccccc1-c1n[nH]c2c1[C@H](C)CC[C@H]2C(C)C | -1.72% | –
COc1cc(NC(=O)c2ccccc2NS(=O)(=O)c2ccc(Cl)s2)cc(OC)c1 | – | 11.2 µM (active)
Cc1ccc(C)c(OCCC(=O)OCC(=O)NC(=O)NCc2ccccc2)c1 | -18.8% | –
COc1cccc(C(=O)Nc2ccc(NC(=O)c3ccco3)cn2)c1 | 1.21% | –
Cc1ccc(NC(=S)NC(=O)c2ccc(-c3ccccc3)cc2)cc1 | -8.74% | –
O=C(/C=C/c1ccccc1)c1ccccc1O | -11.3% | –
O=C(NC(Nc1nc2ccc([N+](=O)[O-])cc2s1)(C(F)(F)F)C(F)(F)F)c1ccccc1 | – | 0.92 µM (active)
COC(=O)c1cc(C(=O)OC)n2ccc3cc(OC)c(OC)cc3c12 | 21.2% [at 14.3 µM] | –
CCOc1ccc(-n2c(SCC(=O)Nc3cc(C(=O)O)ccc3Cl)nc3ccccc3c2=O)cc1 | 7.66% | –
COc1ccc(/C=C(/NC(=O)c2ccco2)C(=O)Nc2ccc(C(C)=O)cc2)cc1 | -17.3% | –
COC1=CC(=O)OC(c2ccc(OC)cc2)C1 (configuration not stated) | -0.152% [at 46.1 µM] | –
C/C(=C\C(=O)c1ccc(Br)cc1)N1CCCCC1 | 9.08% | –
CN1CCN(CCCCOc2cccc3ccccc23)CC1 | -3.92% [at 46.1 µM] | –
COc1cccc(-c2nnc(NC(=O)c3ccc(S(=O)(=O)N(CC(C)C)CC(C)C)cc3)o2)c1 | – | 7.08 µM (active)
O=C(c1ccco1)n1nc(-c2ccc(Cl)cc2)nc1NCc1ccccc1 | 16.4% [at 46.1 µM] | –
CCS(=O)(=O)Nc1ccc(C2=NN(S(=O)(=O)c3ccc(F)cc3)C(c3ccco3)C2)cc1 (configuration not stated) | – | 7.3 µM (active)
O=C(/C=C/c1ccccc1)N1CCN(Cc2cc(=O)n3nc(-c4ccccc4F)sc3n2)CC1 | 0.658% [at 46.1 µM] | –
COC(=O)c1cnn(-c2ccc(C(=O)Nc3ccc(OC(F)(F)F)cc3)cc2)c1N | 8.84% [at 46.1 µM] | –
N#Cc1c(NC(=O)CSc2nc3ccccc3c(=O)n2Cc2ccco2)sc2c1CCCC2 | 18.5% | –
Cc1cccc(NC(=S)N2CCC(C(=O)c3ccc(F)cc3)CC2)c1 | 1.61% [at 46.1 µM] | –

Compound | activity change, negative = inhibition | Potency
N#C/C(=C/c1ccc(N2CCCCC2)o1)C(=O)NCCc1c[nH]c2ccccc12 | – | 7.08 µM (active)
O=C1c2ccccc2C(=O)N1CCCCCCN1C(=O)c2ccccc2C1=O | 0% [at 46.1 µM] | –
Cc1ccccc1NC(=S)N(CCCN1CCOCC1)Cc1cccs1 | -10.1% | –
O=C(COc1ccc(S(=O)(=O)N2CCOCC2)cc1Cl)N1CCOCC1 | 0.861% | –
O=C(NCC(c1ccco1)S(=O)(=O)c1cccs1)c1ccc(F)cc1 (configuration not stated) | -21.9% [at 46.1 µM] | –
C/C(=N\NC(=O)c1cc(-c2ccc(O)cc2)nc2ccccc12)c1cccnc1 | 22.7% | –
O=C(/C(=C/c1cccc(Cl)c1)c1nc2ccccc2[nH]1)c1ccccc1 | – | 10 µM (active)
N#CC1(Nc2ccc(-c3ccc(Cl)cc3)cc2)CCCC1 | 2.66% [at 46.1 µM] | –
CCOC(=O)C(C)Sc1nc2ccccc2c(=O)n1CC1CCCCC1 (configuration not stated) | -2.75% | –
Cc1ccc(-c2noc(CCC(N)=O)n2)cc1 | 3.84% | –
O=C(O)C1C2C=CC(O2)C1C(=O)Nc1ccccn1 (configuration not stated) | 10.9% [at 46.1 µM] | –
O=C(O)C(=Cc1ccccc1[N+](=O)[O-])c1ccccc1 | -6.44% [at 46.1 µM] | –
CN(C(=O)CSc1cccc[n+]1[O-])C1CCCCC1 | 11.1% | –
Cc1ccc(CNC(=O)COc2ccc3c(c2)CCC3)cc1 | – | 18.4 µM (active)
COc1ccc(C(CCN(Cc2ccc(OC)c(OC)c2)C(=O)CCl)c2ccccc2)cc1 (configuration not stated) | – | 10 µM (active)
CCOc1ccc(/C=N\NC(=O)c2c(C)nc3cc(C)ccn23)cc1 | -24.3% | –
CC(NC(=O)c1ccccc1)C(=O)OCC(=O)Nc1cccc(S(=O)(=O)N2CCCC2)c1 (configuration not stated) | -1.7% | –
Cc1cc(Cl)nc(NC(=O)Nc2cccc(Cl)c2)n1 | -0.962% [at 46.1 µM] | –
CCC[C@@H]1C[C@@]1(CCC)[C@@H](NC(=O)c1ccccc1)c1ccc(C(=O)OC)cc1 | 0.512% | –
COc1ccc(N(CC(=O)Nc2cc(OC)cc(OC)c2)S(=O)(=O)c2c(C)n[nH]c2C)cc1 | -22.8% [at 46.1 µM] | –
CCC(=O)N1CCN(c2ccccc2NC(=O)COc2cccc(C)c2C)CC1 | -25.8% | –
CC(=O)c1c(C)[nH]c(C(=O)N2CCN(S(=O)(=O)c3ccc(F)c(F)c3)CC2)c1C | -4.88% | –
C=CCN1C(=O)N(Cc2ccccc2)c2ccccc2S1(=O)=O | 3.36% [at 46.1 µM] | –
CN(C)c1ccc(NC(=S)N(CCc2ccccc2)C2CC(=O)N(c3c(Cl)cccc3Cl)C2=O)cc1 (configuration not stated) | – | 3.55 µM (active)
